In PubChem BioAssay AID1532 (PCMD, 2009):
Among all 110,000 compounds or so, about 420 (0.38%) were called active. No stated cut-off is given here; in the data, active means inhibition above about 30% (passing the limit was not always enough); inconclusive means no clear call, values can overlap the other calls. The entries come from a sample that favours actives as a whole.

Tested on: RmlC (dTDP-4-dehydrorhamnose 3,5-epimerase) and RmlD (dTDP-4-dehydrorhamnose reductase), coupled enzyme assay
Assay: RmlC and RmlD coupled enzyme inhibitors, primary screen, biochemical, 384-well, compound mixtures, retest (AID 1532)
Details: 384-well mixture HTS, at 5.5 µM, stronger effect = higher value
[1] = measured here: mean retest inhibition

CN(C(=O)c1ccno1)c1nnc(-c2cccnc2)s1
inhibition: 11.4% (inactive)

O=C(NCc1ccccc1)c1onc(CSc2ccncc2)c1C(=O)NCc1ccccc1
inhibition: 2.05% (inactive)

c1ccc(-c2cn3cccnc3n2)cc1
inhibition: 70% (active)
inhibition [1]: 81.6%

C=CCOC(=O)C1=C[C@H](c2ccc(Br)cc2)C[C@H](OCCCCO)O1
inhibition [1]: 3.33%

C#CCO[C@@H]1C[C@H](n2cnc3c(=O)[nH]c(NC(=O)C(C)C)nc32)O[C@@H]1CO
inhibition: 17.4% (inactive)

CC1(C)CC[C@]2(C(=O)O)CC[C@]3(C)C(=CCC4[C@@]5(C)CC[C@H](O)C(C)(C)C5[C@H](O)C[C@]43C)[C@@H]2C1 (some centres not stated)
inhibition: -10.3% (inactive)

CCCC[C@@H]1CN=C(N)N1CCCC
inhibition: -28.4% (inactive)

CNC(=O)c1cc2c(ccc3ccccc32)oc1=N
inhibition: 52.7% (active)
inhibition [1]: 155%

CN1CCN(C(=O)C2=C[C@H](c3ccc4c(c3)OCO4)C[C@H](OCc3ccc(CO)cc3)O2)CC1
inhibition: 8.25% (inactive)

CCOC(=O)c1cccc(NC(=O)c2ccc(F)cc2F)c1
inhibition: -9.66% (inactive)

CCO[C@H]1OC(C(=O)NCc2ccccc2)=C[C@@H](c2coc3ccccc3c2=O)[C@@H]1CCCO
inhibition: 1.17% (inactive)

C[C@@H]1CC[C@]2(O[C@@H](CCO)C[C@H](O)[C@H]2O)O1
inhibition: -20.2% (inactive)

CC(Sc1nc2c([nH]c3ccccc32)c(=O)n1C)c1ccccc1 (configuration not stated)
inhibition: -7.85% (inactive)

CCCC(=O)Nc1cccc(-c2cn3ccsc3n2)c1
inhibition: 3.46% (inactive)

CCn1c(=N)c(S(=O)(=O)c2ccc(F)cc2)cc2c(=O)n3ccccc3nc21
inhibition: -13.4% (inactive)

COc1ccc(CNC(=O)[C@@H]2CC=C[C@@H]3CCN(C4CC4)C(=O)[C@@H]32)cc1
inhibition: 4.14% (inactive)

C#CCCOC(=O)N1C2=NC(C(=O)OC)=C(C(=O)OC)[C@@H]3N(C)c4ccc(OC)cc4[C@]23C[C@H]1C(=O)OC
inhibition: -9.08% (inactive)

Cc1cn(C)c(=O)n(C)c1=O
inhibition: -2.57% (inactive)

CC1=C(N2CCN(c3ncccn3)CC2)CCC1=O
inhibition: 12.7% (inactive)

COC(=O)c1ccc(C(NC(=O)OCc2ccccc2)/C(F)=C/[C@@H](C)C(=O)O)cc1 (some centres not stated)
inhibition: 3.33% (inactive)

CCC1(CC)C(=O)C2=C3C1[C@H](C(=O)OC)C=C(C(=O)OC)C[C@H]3[C@H]1C(=O)N(Cc3ccccc3)C(=O)[C@H]1[C@H]2C (some centres not stated)
inhibition: -0.95% (inactive)

CCOC(=O)/C=C/CN(C(=O)OC(C)(C)C)S(=O)(=O)N1CC=CC1
inhibition: -3.8% (inactive)

O=c1c(-c2ccccc2)coc2cc(O)ccc12
inhibition: 44.3% (inactive)
inhibition [1]: 18%

CCO[C@H]1OC(C(=O)N2CCN(Cc3ccccc3)CC2)=C[C@@H](c2cn(C(C)=O)c3ccccc23)[C@@H]1CCCO
inhibition: 77% (inactive)
inhibition [1]: 8.54%

C#Cc1ccc([C@@H]2C=C(C(=O)O)O[C@H](OCCCCO)C2)cc1
inhibition: -5.63% (inactive)

CC(=O)Nc1ccc(-c2cn3cccnc3n2)cc1
inhibition: 102% (active)
inhibition [1]: 156%

CCN1C(=O)N[C@@H](CCc2ccccc2)C(C(=O)OC)=C1C
inhibition: 4.12% (inactive)

NC(=O)CC[C@@H]1NC(=O)[C@H](CO)NC(=O)c2cc([N+](=O)[O-])cc(I)c2NCC[C@@H](C(N)=O)NC1=O
inhibition: -1.33% (inactive)

COc1ccc(-c2cc3ccc(OCc4nn[nH]n4)cc3oc2=O)cc1
inhibition: 94.2% (inactive)
inhibition [1]: 82.7%

C#CCOCCOCCOCCNc1nc(N2CCN(C(=O)C([C@@H](C)CC)n3cc(C(N)COC(=O)C(F)(F)F)nn3)CC2)nc(N2CCN(C(=O)[C@H](Cc3ccc(O)cc3)n3cc(C(N)[C@H](C)CC)nn3)CC2)n1 (some centres not stated)
inhibition: -15.9% (inactive)

COC(=O)CCCC1=CC2=CC(=O)C(C)(OC(=O)c3cccs3)C(=O)C2=CN1CC1CC1 (configuration not stated)
inhibition: 1.92% (inactive)

COc1ccc(C[C@H]2CN3C(=NC[C@H]3C)N2CCNC(=O)CCC2CCCCC2)cc1
inhibition: 6.01% (inactive)

CCOC(=O)N1CCN(C(=O)c2cc3c(ccc4ccccc43)oc2=O)CC1
inhibition: 2.38% (inactive)

CN1CCN(C(CNS(=O)(=O)c2cccs2)c2cccnc2)CC1 (configuration not stated)
inhibition: -1.39% (inactive)

C/C=C(\C)C(=O)N1CC2(CC(c3cccc(NC(=O)CCCCC)c3)=NO2)C[C@@H]1C(N)=O (some centres not stated)
inhibition: -5.61% (inactive)

C/C=C\C=C\C(=O)N1CC2(CC(c3cccc(NC(=O)/C(C)=C\C)c3)=NO2)C[C@H]1C(N)=O (some centres not stated)
inhibition: -0.91% (inactive)

CCOC(=O)c1sc(NC(=O)CSc2nc3c(c(=O)n2-c2ccccc2)SCC3)c(C(=O)OCC)c1C
inhibition: -104% (inactive)

COC(=O)COc1cccc2c(=O)n(CC(=O)NCCc3ccc(OC)c(OC)c3)ccc12
inhibition: 9.94% (inactive)

CC1(C)S[C@@H]2[C@H](NC(=O)COc3ccccc3)C(=O)N2C1C(=O)OCc1ccccc1 (some centres not stated)
inhibition: 5.36% (inactive)

COC(C[C@H](O)CC(=O)COCc1ccccc1)OC
inhibition: -6.86% (inactive)

CNC(=O)c1[nH]cnc1C(=O)N[C@@H](CC(C)C)C(=O)OCc1ccccc1
inhibition: 1.9% (inactive)
